High-throughput results as filed in PubChem BioAssay.
Only some compounds are listed: those with a hit (about 2.8% of all), similar ones and a draw of the others.
KDM5B inh = inhibitors of human KDM5B histone demethylase | 2.6% of 220,000 active | AID 1347165 | Q9UGL1 | KDM5B demethylase, FDH-coupled NADH fluorescence (FDH is formaldehyde dehydrogenase) | Potency, µM (top dose mostly 57.7 µM), hits mostly inhibitors; active = well fitted inhibition curve with a large enough effect; inconclusive = small, poorly fitted or top-dose-only effect; inactive = no such curve, though single readings can be large or run the other way; note: potency is the fitted concentration of half-maximal effect; 0% is about no effect; nearly all actives have a fitted effect of over 70% in size
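qHTS format, multiple compound concentrations. Buffer 50 mM HEPES pH 7.5/0.01% Tween-20; 200 nM KDM5BΔAP final; 10 min compound preincubation; substrate-mix levels 12.5 µM peptide, 25 µM α-KG, 0.25 mM NAD⁺; 30 min RT; ΔRFU.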
IP6K1 inhibitor = inhibitors of human IP6K1. Q92551. AID 1645851. activity change, % (series mostly up to about 58 µM). IP6K1 kinase, ADP-Glo luminescence, 2 h; active compounds read low. 0.81% of 140,000 active; in the data active = activity change below about -25%; note: % is set by controls: 0 for no effect and ±100 for the full control effect
Target sequence (Q92551 whole entry, looked up): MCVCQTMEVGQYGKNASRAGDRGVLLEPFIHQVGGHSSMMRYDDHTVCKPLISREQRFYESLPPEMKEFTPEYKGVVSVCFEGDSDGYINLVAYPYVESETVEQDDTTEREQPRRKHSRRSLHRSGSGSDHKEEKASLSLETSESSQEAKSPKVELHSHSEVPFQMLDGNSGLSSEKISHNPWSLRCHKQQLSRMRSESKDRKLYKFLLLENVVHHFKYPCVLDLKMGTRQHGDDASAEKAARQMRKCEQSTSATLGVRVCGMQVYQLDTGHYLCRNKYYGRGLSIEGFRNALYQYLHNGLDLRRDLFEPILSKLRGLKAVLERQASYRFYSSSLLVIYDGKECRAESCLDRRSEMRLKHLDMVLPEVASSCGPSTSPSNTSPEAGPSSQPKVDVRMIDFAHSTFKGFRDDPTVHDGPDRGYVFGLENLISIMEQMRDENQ
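ADP-Glo luminescence measures ADP made by human IP6K1 during a 2 h RT reaction with ATP/IP6 (mix at 1.3 mM/130 uM); top library doses 57.5 and 19.1 uM final.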
* hit, by the source's call; i = inactive; ? = inconclusive; . = no result shown; ! = repeats disagree.

SMILES	KDM5B inh	IP6K1 inhibitor
COc1ccc([C@H]2Cc3cccc(O)c3C(=O)O2)cc1OC	.	17.8
Cc1ccc(-c2cc3c(=O)n(CCNC(=O)c4cc(Cl)ccc4F)ccn3n2)c(C)c1	?	-2.0
CC(c1ccccc1)N(C)C(=O)CSc1cc(C(=O)NC2CC2)c2ccccc2n1 (centres undefined)	i	.
O=C(NCCCO)c1ccc(-c2ncc3cnc(-c4cccc(F)c4)cn23)cc1	?	-14.2
CCN1CCCC12Cc1ccccc1CN(C(=O)c1ccccc1)C2 (centres undefined)	?	0.5
O=C(C1CCN(c2nc3ncccc3o2)CC1)N1CCOCC1	.	17.9
O=C(NCCc1cccnc1)c1ccccc1Cl	i	.
N#Cc1ccc(NC2CC(c3cc(N4CCC(O)C4)ncn3)C2)nc1 (centres undefined)	31.6µM*	-8.8
Cc1nc(CC(=O)N2CC[C@@H](NC(=O)c3cnccn3)[C@H](O)C2)cs1	i	-3.6
CCOC(=O)[C@H]1C[C@]2(CCCCN(C)C2=O)N(C(=O)c2ccccc2)[C@H]1c1ccco1	.	-9.6
c1ccc(CC2=NOC3(CCN(Cc4ccccc4)C3)C2)cc1 (centres undefined)	31.6µM*	16.2
O=C(NCCc1ccc(F)cc1)C1CCCCN1Cc1ccc(-c2cccs2)cc1 (centres undefined)	.	5.7
COCC(=O)N1CCc2nc(-c3ccccc3)nc(-c3ccc(OC)cc3)c2C1	22.4µM*	-8.7
O=C(C1CC1)N1CCC(Cc2nc(-c3ccccc3)n[nH]2)C1 (centres undefined)	i	7.6
Cc1nn(C)cc1C(=O)N1CCC2(CC1)CN(c1ncccn1)CC2CO (centres undefined)	28.2µM*	11.7
COc1ccccc1-c1ccnc(-n2ncc(C(=O)NCCc3cccnc3)c2C2CC2)n1	31.6µM*	-6.1
COc1cc2c(cc1OC)C(COc1ccc3c(C)cc(=O)oc3c1)N(C(=O)CC(C)C)CC2 (centres undefined)	i	-8.6
CN(c1cc(=O)c2ccnc(Nc3ccn(C)n3)c2o1)C1CCOCC1	?	-3.9
CC1(COc2ccc3[nH]ccc3c2)COc2ccc(C(=O)Nc3cccnc3)cc2N1 (centres undefined)	35.5µM*	-21.1
CC(=O)N1C[C@@H]2CCCN3CCC[C@@H]([C@H]23)[C@H]1CCCC(=O)N1CCN(C)CC1	25.1µM*	-11.3
CC(=O)N1CCc2c(n(Cc3cccnc3)n(CCc3ccccc3)c2=O)C1	i	12.4
O=c1cc(-c2cccnc2)oc2c(NCc3ccccc3)nccc12	i	-21.7
O=C(NCc1ccccc1)c1ccc2nnc(-c3cc[nH]c3)n2c1	.	-9.5
CC(C)Oc1cccc2c1c(NC(=O)C1CCCO1)nn2Cc1ccccc1 (centres undefined)	i	-5.5
COCCN1C(=O)c2cccn2CC1CNC(=O)c1ccc(-n2c(C)ccc2C)cc1 (centres undefined)	.	5.1
SMILES	KDM5B inh	IP6K1 inhibitor
C#CCNC(=O)C1CCCN(c2nc3ncccc3o2)C1 (centres undefined)	?	4.4
O=C(NCC1CC1)c1cc(-c2ccsc2)c2nncn2n1	.	11.0
COc1cccc(C(O)c2nc(C(=O)N3CCN(c4ccccn4)CC3)c(C)o2)c1 (centres undefined)	25.1µM*	-11.2
O=C(NCc1cccs1)C1CCCN1c1nccc(Nc2ccccc2F)n1 (centres undefined)	.	-2.5
COCCn1ccc2c(C3=CCOCC3)nc(-c3cccc4cn[nH]c34)cc21	35.5µM*	0.7
O=C(NCc1cccs1)c1cc(-c2cccc(C(F)(F)F)c2)c2nncn2n1	50.1µM*	1.4
CC(C)c1noc(-c2cccn3c(CNC(=O)Cc4ccc(F)cc4)nnc23)n1	14.1µM*	0.5
CC(C)NC(=O)N1CCC(Oc2ccccc2-c2nc(-c3ccccc3)no2)C1 (centres undefined)	?	-21.1
CNC(=O)c1cc2cc(-c3c(C)noc3C)nc(-c3ccccc3OC)c2o1	?	-14.0
Cc1nn2c(c1-c1ccccc1Oc1ccccc1)N(Cc1cccc(C#N)c1)CCC2	25.1µM*	4.5
CCOc1ccc(CNC(=O)c2cnc3sc(N4CCOCC4)nn3c2=O)cc1	i	17.1
CN(C)c1ccc(C(=O)NC2CCCN(c3cc(-c4ccccc4)[nH]n3)C2)cc1 (centres undefined)	i	7.3
O=C(N1CCC(Cc2nc(C3CC3)n[nH]2)CC1)C1(c2ccccc2)CC1	17.8µM*	1.7
Cc1ccc(CCNc2ncncc2-c2nc(-c3ccccc3)no2)cc1	31.6µM*	-8.6
CCCNC(=O)CCCN1C(=O)CCn2nc(-c3cccn3C)cc21	i	0.8
CO[C@H]1C(=O)N(C2CCN(C(=O)c3nccc4ccccc34)CC2)[C@H]1c1ccncc1	.	14.7
Cc1ccc(C)c(C(=O)N[C@@H]2CN(Cc3ccccn3)C[C@H]2CN(C)C)c1	?	11.3
Cc1cc2c(-c3cccc(OC(C)C)c3)nc(-c3c(C)noc3C)cc2[nH]1	15.8µM*	-19.3
Cc1noc(-c2ccn3c(CNC(=O)c4ccc(Cl)cc4)nnc3c2)n1	i	-3.5
O=C(O)c1cncc(-c2cccc(CN3CCOCC3)c2)n1	?	-6.8
CC(C)c1ccc(CC(=O)N2CCCc3ncc(C(=O)Nc4cccc(Cl)c4)cc32)cc1	28.2µM*	6.7
CN(C)c1cc(=O)c2ccnc(-c3ccc(F)c(Cl)c3)c2o1	35.5µM*	-17.1
CC1(COCC2CC2)COc2ccc(C(=O)Nc3ccccc3)cc2N1 (centres undefined)	25.1µM*	8.2
